Measurements published in PubChem BioAssay AID1159580 (chemical genetic matrix, 2015).
Among all 5,500 compounds or so, about 2,000 (36%) were called active. Inconclusive results (about 18%) are left out. Cut-off read from the data, not from the text of the source: active = normalized growth mostly below about 0.91 (no sharp cut-off); inconclusive = no clear call, values can overlap the other calls; inactive = mostly above about 0.92. The list shows a part of the results.

Experiment: chemical genetic growth profiling, strain panel (AID 1159580);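 note: tested at 20 µM; growth read once vehicle control cultures reached saturation at 30 °C; 1 = growth at the plate median or of vehicle wells; lower values mean less growth of the strain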
Details: S. cerevisiae deletion strains, growth OD

Measured: normalized growth

CCOC(=O)c1[nH]c(Cc2[nH]c(C(=O)OCC)c(C)c2C)c(C)c1C
inactive: locus YAL013W, strain DEP1, stronger effect = lower value 1 | locus YBR229C, strain ROT2, stronger effect = lower value 1.02 | locus YCL061C, strain MRC1, stronger effect = lower value 1.02 | locus YDL101C, strain DUN1, stronger effect = lower value 1.03 | locus YDL134C, strain PPH21, stronger effect = lower value 1.01 | locus YDR150W, strain NUM1, stronger effect = lower value 0.978 | locus YEL061C, strain CIN8, stronger effect = lower value 1.01 | locus YGR078C, strain PAC10, stronger effect = lower value 1.02 | locus YHR030C, strain SLT2, stronger effect = lower value 1.06 | locus YHR087W, strain rtc3, stronger effect = lower value 1.01 | locus YJR043C, strain POL32, stronger effect = lower value 1.04 | locus YKL190W, strain CNB1, stronger effect = lower value 1.01 | locus YLR039C, strain RIC1, stronger effect = lower value 0.981 | locus YLR058C, strain SHM2 (second series), stronger effect = lower value 1.02 | locus YLR085C, strain ARP6, stronger effect = lower value 1.01 | locus YLR262C, strain YPT6, stronger effect = lower value 0.981 | locus YML094W, strain GIM5, stronger effect = lower value 0.988 | locus YMR219W, strain ESC1, stronger effect = lower value 1.01 | locus YMR263W, strain SAP30, stronger effect = lower value 1.02 | locus YMR307W, strain GAS1, stronger effect = lower value 0.948 | locus YNL153C, strain GIM3, stronger effect = lower value 1.02 | locus YNL298W, strain CLA4 (second series), stronger effect = lower value 1.04 | locus YNL322C, strain KRE1, stronger effect = lower value 1 | locus YNR030W, strain Alg12, stronger effect = lower value 1.04 | locus YPL055C, strain LGE1, stronger effect = lower value 0.994 | locus YPL241C, strain CIN2, stronger effect = lower value 1.01 | locus YPR135W, strain CTF4, stronger effect = lower value 1.08
